This note sets out measurements from PubChem BioAssay (EPA / NIEHS).

Values joined by “and” are separate entries in the source; they are usually repeats but may differ in a detail not shown here. Equal entries are not always repeated. Inconclusive results are not listed. Active and inactive are the calls of the source. Rule for the calls, unless noted: active = hit-call score of the fitted dose curve at least 0.9, where 1 is the maximum; inconclusive = response in the unintended direction; inactive = score below 0.9.

Test [1] concerns the target Estrogen receptor (Homo sapiens) (UniProt P03372). As to the kind of experiment: OT_ERa_GFPERaERE_0480: Odyssey Thera (OT) 8-hour HeLa Transcription Induction Assay for Estrogen Receptor (AID 2283381; active = hit-call score of the fitted dose curve at least 0.9, where 1 is the maximum; inactive = score below 0.9). The method, boiled down: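 Fluorescence microscopy with high-content image analysis measures ERE-driven GFP induction in HeLa cells at 8 h post-dose. Increases fitted against DMSO baseline.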

For test [2] the target is unchanged. As to the kind of experiment: OT_ERa_GFPERaERE_0120: Odyssey Thera (OT) 2-hour HeLa Transcription Induction Assay for Estrogen Receptor (AID 2283382). An outline of the steps: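 Fluorescence-microscopy images of the GFP-ERα/ERE reporter, scored by high-content image algorithms, give the readout. HeLa exposure lasted 2 h, and only signal increase over DMSO was fitted.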

Test [3] has as its target Bile acid receptor (Homo sapiens) (UniProt Q96RI1). As to the kind of experiment: OT_FXR_FXRSRC1_0480: Odyssey Thera (OT) 8-hour HEK293T Protein-Complementation Assay for Farnesoid X receptor/SRC-1 Co-activator (AID 2283383). The method, boiled down: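 Binding of FXR to coactivator SRC-1 was read as fluorescence from a reconstituted split reporter in HEK293T cells, 8 h after chemical addition. Only increases in signal versus DMSO were fit.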

Test [4] shares this target. Description: OT_FXR_FXRSRC1_1440: Odyssey Thera (OT) 24-hour HEK293T Protein-Complementation Assay for Farnesoid X receptor/SRC-1 Co-activator (AID 2283384). An outline of the steps: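 Protein-fragment complementation: FXR and SRC-1 fused to reporter fragments that reassemble on interaction, read by fluorescence intensity. Human HEK293T cells measured 24 h post-dose; positive-direction fit versus DMSO.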

The target in test [5] is Retinoic acid receptor RXR-alpha (Homo sapiens) (UniProt P19793). As to the kind of experiment: OT_NURR1_NURR1RXRa_0480: Odyssey Thera (OT) 8-hour HEK293T Protein Complementation Assay for Nurr1/retinoid X receptor (RXR) (AID 2283385). The method, boiled down:
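Interaction of Nurr1 with RXRα read as reconstituted reporter fluorescence in a HEK293T fragment-complementation system, 8 h post-treatment; increase over DMSO baseline analysed.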

The target is the same in test [6]. As to the kind of experiment: OT_NURR1_NURR1RXRa_1440: Odyssey Thera (OT) 24-hour HEK293T Protein Complementation Assay for Nurr1/retinoid X receptor (RXR) (AID 2283386). The method, boiled down: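 Gain in fluorescence, fitted relative to DMSO, reflects Nurr1–RXRα association in HEK293T cells after 24 h dosing. Bait and prey are each linked to a reporter-protein fragment that reassembles on interaction.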

Test [7] addresses Peroxisome proliferator-activated receptor gamma (Homo sapiens) (UniProt P37231). Description: OT_PPARg_PPARgSRC1_0480: Odyssey Thera (OT) 8-hour Protein-Complementation Assay for Peroxisome Proliferator-activated Receptor Gamma / SRC-1 Co-activator (AID 2283387).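 Note: nuclear to cytoplasmic split Venus YFP fluorescence ratio reporting PPARg SRC-1 interaction.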 An outline of the steps:
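Protein-fragment complementation in HEK293T: Venus YFP halves (residues 1-158, 159-239, mutated to IFP1/IFP2) fused to PPARg/SRC-1. 8 h exposure; N/C ratio at 488 nm; DMSO negative control.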

Test [8] has the same target. Description: OT_PPARg_PPARgSRC1_1440: Odyssey Thera (OT) 24-hour Protein-Complementation Assay for Peroxisome Proliferator-activated Receptor Gamma/ SRC-1 Co-activator (AID 2283388).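 Note: nuclear to cytoplasmic ratio of reconstituted Venus YFP fluorescence in fixed imaged cells.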 The method, boiled down:
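Protein-fragment complementation between PPARg and coactivator SRC-1 was measured by fluorescence imaging in transiently transfected HEK293T cells after 24 h treatment. Signal was quantified as N/C ratio in the 488 nm channel, with DMSO as negative control.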

Test [9] in a line: CEETOX_H295R_11DCORT: CeeTox H295R High-throughput Steroidogenesis Assay for 11-Deoxycortisol (11DCORT) (AID 2283432; active = hit-call score of the fitted dose curve at least 0.9, where 1 is the maximum; inactive = score below 0.9;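 for AC50: human adrenal H295R cells prestimulated with 10 µM forskolin for 48 h; 11-deoxycortisol secreted into the medium measured by LC-MS/MS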). To be noted: actives raise or lower the signal. An outline of the steps:
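Adrenal carcinoma line H295R, run per OECD 456 with minor changes, was forskolin-stimulated (10 uM, 48 h) before a 48 h chemical exposure at 0.1% DMSO. Secreted 11-deoxycortisol was quantified by HPLC-MS/MS.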

A short description of test [10]: CEETOX_H295R_OHPREG: CeeTox H295R High-throughput Steroidogenesis Assay for OH-Pregnenolone (OHPREG) (AID 2283434; active = hit-call score of the fitted dose curve at least 0.9, where 1 is the maximum; inactive = score below 0.9). To be noted: actives raise or lower the signal. An outline of the steps:
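H295R, 10 uM forskolin pre-stim 48 h; test chemical 48 h, 0.1% DMSO final. MTBE extraction, reverse-phase C18 HPLC-ESI+ MS/MS of medium. Gain/loss vs DMSO; viability by MTT in same wells.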

Bile acid receptor (Homo sapiens), sequence (Q96RI1 whole entry, looked up): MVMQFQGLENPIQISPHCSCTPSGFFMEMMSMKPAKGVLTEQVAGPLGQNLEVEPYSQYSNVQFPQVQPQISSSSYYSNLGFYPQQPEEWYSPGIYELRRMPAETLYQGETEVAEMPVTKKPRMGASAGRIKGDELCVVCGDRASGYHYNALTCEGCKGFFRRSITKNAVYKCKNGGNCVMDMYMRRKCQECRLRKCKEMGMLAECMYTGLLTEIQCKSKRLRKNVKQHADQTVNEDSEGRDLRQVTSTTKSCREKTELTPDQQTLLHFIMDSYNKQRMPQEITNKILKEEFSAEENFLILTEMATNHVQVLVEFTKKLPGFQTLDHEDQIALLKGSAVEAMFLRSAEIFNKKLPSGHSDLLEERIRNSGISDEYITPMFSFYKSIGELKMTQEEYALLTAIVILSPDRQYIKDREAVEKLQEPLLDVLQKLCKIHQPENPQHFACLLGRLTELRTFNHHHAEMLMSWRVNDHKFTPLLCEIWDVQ
Peroxisome proliferator-activated receptor gamma (Homo sapiens), sequence (P37231 whole entry, looked up, the tested form may be a part): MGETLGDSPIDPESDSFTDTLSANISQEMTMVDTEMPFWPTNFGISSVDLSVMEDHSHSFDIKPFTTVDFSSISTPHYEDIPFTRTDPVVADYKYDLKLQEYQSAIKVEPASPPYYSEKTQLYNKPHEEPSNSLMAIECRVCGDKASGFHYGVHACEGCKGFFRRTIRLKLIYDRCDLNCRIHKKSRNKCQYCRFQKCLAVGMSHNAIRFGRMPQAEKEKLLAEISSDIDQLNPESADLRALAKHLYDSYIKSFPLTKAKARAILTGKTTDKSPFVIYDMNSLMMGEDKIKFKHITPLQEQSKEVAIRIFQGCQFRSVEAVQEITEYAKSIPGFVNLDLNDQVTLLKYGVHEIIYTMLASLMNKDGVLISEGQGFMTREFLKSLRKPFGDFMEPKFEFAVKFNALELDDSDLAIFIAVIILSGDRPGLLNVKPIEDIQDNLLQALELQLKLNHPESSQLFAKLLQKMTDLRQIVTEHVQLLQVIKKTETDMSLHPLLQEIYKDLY
Retinoic acid receptor RXR-alpha (Homo sapiens), sequence (P19793 whole entry, looked up, the tested form may be a part): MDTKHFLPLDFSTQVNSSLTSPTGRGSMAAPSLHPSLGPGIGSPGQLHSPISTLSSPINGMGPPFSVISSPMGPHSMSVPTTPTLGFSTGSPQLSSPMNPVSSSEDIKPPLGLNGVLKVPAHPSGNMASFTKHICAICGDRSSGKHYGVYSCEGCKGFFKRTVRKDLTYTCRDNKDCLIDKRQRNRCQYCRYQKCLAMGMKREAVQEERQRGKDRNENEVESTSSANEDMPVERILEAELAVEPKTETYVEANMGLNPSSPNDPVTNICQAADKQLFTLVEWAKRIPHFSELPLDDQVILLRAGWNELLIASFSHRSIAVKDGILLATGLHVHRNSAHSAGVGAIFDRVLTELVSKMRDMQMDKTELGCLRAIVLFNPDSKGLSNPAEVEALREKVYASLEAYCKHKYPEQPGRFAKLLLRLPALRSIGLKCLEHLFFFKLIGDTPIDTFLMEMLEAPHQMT
Estrogen receptor (Homo sapiens), sequence (P03372 whole entry, looked up): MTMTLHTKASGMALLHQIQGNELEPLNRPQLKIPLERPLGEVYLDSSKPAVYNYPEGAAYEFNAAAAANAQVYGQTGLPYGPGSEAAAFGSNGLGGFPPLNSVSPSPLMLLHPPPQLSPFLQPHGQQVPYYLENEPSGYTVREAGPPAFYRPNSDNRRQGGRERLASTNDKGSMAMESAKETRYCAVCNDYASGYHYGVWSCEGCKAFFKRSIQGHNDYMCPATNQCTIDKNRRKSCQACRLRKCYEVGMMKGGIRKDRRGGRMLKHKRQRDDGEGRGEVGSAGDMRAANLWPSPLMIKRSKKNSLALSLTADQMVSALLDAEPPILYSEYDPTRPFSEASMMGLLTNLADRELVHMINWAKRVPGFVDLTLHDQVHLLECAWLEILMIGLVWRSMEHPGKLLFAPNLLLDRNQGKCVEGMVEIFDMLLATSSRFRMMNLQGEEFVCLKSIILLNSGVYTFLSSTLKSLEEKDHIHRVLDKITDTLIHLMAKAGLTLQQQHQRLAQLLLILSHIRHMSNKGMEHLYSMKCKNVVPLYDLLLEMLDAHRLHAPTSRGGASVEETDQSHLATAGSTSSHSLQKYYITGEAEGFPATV

In the case of `O=P(O)(O)CCCl`, the result in test [1], in test [2], in test [3], in test [4], in test [5] and in [6] was inactive. In addition, the result in [7] and in test [8] was inactive.

Consider `COc1cc(OC)nc(NC(=O)NS(=O)(=O)c2ncccc2OCC(F)(F)F)n1`, for which the compound was classed as inactive in test [1], in test [2], in test [3], in test [4], in test [6] and in [7]. Further, in test [8], the compound was classed as inactive.

With `COc1ccc(-c2ccccc2)cc1NNC(=O)OC(C)C`, the result in test [1], in [2], in [3], in test [4], in test [5] and in test [6] was inactive. For the same compound, the outcome in test [7] and in test [8] was inactive.

For the compound `CC(C)C1(C)N=C(c2ncccc2C(=O)O)NC1=O` (configuration not stated), the result in [1], in [2], in test [6], in test [7] and in test [8] was inactive.

For orientation: AC50 means the concentration at which the activity in the assay is half-maximal. In the case of `Cc1ccc(N=CN(C)C=Nc2ccc(C)cc2C)c(C)c1`, the call in [1], in [2], in test [7] and in test [8] was inactive. In addition, the AC50 was 50 µM (active) in test [5]; 80.8 µM (active) and 31.9 µM (active) in test [6].

Regarding `COc1cc(Cl)c(OC)cc1Cl`, the result in [1], in test [2], in test [5], in test [6], in test [7] and in test [8] was inactive. Also, the compound was classed as inactive in test [9] and in [10].

`CC(C)(C)C(=O)C(Oc1ccc(Cl)cc1)n1cncn1` (configuration not stated): the compound was called inactive in test [1], in test [2], in [5], in test [7] and in [8]. In addition, the AC50 is 58.9 µM (active) in test [9] and 21.6 µM (active) in [10].

On to `COP(=S)(OC)SCn1nnc2ccccc2c1=O`, for which the compound was classed as inactive in [1], in test [2], in test [7], in test [8] and in [10].

For `Clc1nc(Cl)nc(Nc2ccccc2Cl)n1`, the outcome in test [1], in test [2], in [5], in test [6], in test [7] and in [8] was inactive. Further, the outcome in test [9] and in test [10] was inactive.

Regarding `CCOC(=O)C(C)OC(=O)c1cc(Oc2ccc(C(F)(F)F)cc2Cl)ccc1[N+](=O)[O-]` (configuration not stated), the compound was called inactive in [1], in [2], in [5], in test [6], in test [7] and in test [8]. In addition, the compound was called inactive in test [9] and in [10].

Consider `CC(C)Oc1cccc(NC(=O)c2ccccc2C(F)(F)F)c1`, for which the compound was called inactive in test [1], in [2], in test [5], in [6], in [7] and in [8]. In addition, the compound was classed as inactive in [10]. Also, the AC50 in [9] was 28.9 µM (active).

Take `CC1(C)C(C=C(Cl)Cl)C1C(=O)OC(C#N)c1cccc(Oc2ccccc2)c1` (configuration not stated): the call in test [1], in test [2], in [5], in [6], in test [7] and in [8] was inactive. Moreover, the result in test [9] and in test [10] was inactive.

Turning to `CNC(=O)Oc1cccc2ccccc12`, the call in test [1], in test [4], in test [5] and in test [10] was inactive.

Consider `CCSC(=O)N1CCCCCC1`, for which the compound was called inactive in [1], in [2], in test [6], in test [7], in test [8] and in test [10].

Take `N#Cc1c(Cl)cccc1Cl`: the outcome in [1], in [2], in [5], in test [6], in test [7] and in [8] was inactive. Further, the compound was classed as inactive in [9] and in [10].

As for `CCOP(=S)(OCC)Oc1nc(Cl)n(C(C)C)n1`, the call in test [1], in [2], in test [7], in test [8], in test [9] and in [10] was inactive.

`N#Cc1c[nH]cc1-c1cccc2c1OC(F)(F)O2`: the compound was classed as inactive in test [1], in [2], in [6], in test [7] and in test [8].

With `O=C(Nc1ccccc1-c1ccc(Cl)cc1)c1cccnc1Cl`, the compound was called inactive in [1], in test [2], in test [5], in test [6], in [7] and in test [8]. For the same compound, the compound was called inactive in test [9] and in test [10].

Regarding `CC(C)N1C(=O)c2ccccc2NS1(=O)=O`, the compound was classed as inactive in test [1], in test [2], in test [7] and in test [8].
